The results in this text go back to ChEMBL document CHEMBL1961873, “Compounds: GSK PKIS; Assays: Nanosyn kinase panel” (2012).

For test [1], the target named is T1, 3-phosphoinositide-dependent protein kinase 1 (Homo sapiens) (UniProt O15530).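 Note: values are mean inhibition of PDK1.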
T1 sequence (whole entry): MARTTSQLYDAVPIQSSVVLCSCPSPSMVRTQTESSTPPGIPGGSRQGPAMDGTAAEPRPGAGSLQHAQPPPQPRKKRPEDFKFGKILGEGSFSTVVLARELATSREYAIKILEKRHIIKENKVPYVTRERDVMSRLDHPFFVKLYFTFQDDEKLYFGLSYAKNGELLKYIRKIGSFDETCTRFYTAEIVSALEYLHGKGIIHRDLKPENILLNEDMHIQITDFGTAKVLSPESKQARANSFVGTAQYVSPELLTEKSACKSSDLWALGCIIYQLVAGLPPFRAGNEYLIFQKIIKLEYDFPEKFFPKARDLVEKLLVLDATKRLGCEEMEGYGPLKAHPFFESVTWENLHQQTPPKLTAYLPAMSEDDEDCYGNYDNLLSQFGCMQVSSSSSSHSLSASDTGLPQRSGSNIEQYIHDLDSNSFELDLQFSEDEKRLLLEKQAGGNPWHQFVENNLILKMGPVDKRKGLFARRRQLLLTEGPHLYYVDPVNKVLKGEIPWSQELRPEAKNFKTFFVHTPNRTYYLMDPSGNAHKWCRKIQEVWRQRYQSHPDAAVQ
The conditions noted are these: at 0.1 µM.

The target in test [2] is cAMP-dependent protein kinase catalytic subunit alpha (Homo sapiens) (UniProt P17612). The conditions noted are these: at 0.1 µM.
Test [3] has the same target. The conditions noted are these: at 1 µM.
Test [4] has as its target Protein kinase C alpha type (Homo sapiens) (UniProt P17252). Conditions: at 0.1 µM.
For test [5] the target is unchanged. Conditions: at 1 µM.
The target of test [6] is Protein kinase C beta type (Homo sapiens) (UniProt P05771). Conditions: at 0.1 µM.
The target is the same in test [7]. The conditions noted are these: at 1 µM.
In test [8] the target is Protein kinase C eta type (Homo sapiens) (UniProt P24723). The conditions noted are these: at 0.1 µM.
For test [9] the target is unchanged. Conditions: at 1 µM.
Test [10] concerns the target Protein kinase C gamma type (Homo sapiens) (UniProt P05129). Conditions: at 0.1 µM.
Test [11] has the same target. Conditions: at 1 µM.
In test [12] the target is T2, Protein kinase C iota type (Homo sapiens) (UniProt P41743).
T2 sequence (whole entry): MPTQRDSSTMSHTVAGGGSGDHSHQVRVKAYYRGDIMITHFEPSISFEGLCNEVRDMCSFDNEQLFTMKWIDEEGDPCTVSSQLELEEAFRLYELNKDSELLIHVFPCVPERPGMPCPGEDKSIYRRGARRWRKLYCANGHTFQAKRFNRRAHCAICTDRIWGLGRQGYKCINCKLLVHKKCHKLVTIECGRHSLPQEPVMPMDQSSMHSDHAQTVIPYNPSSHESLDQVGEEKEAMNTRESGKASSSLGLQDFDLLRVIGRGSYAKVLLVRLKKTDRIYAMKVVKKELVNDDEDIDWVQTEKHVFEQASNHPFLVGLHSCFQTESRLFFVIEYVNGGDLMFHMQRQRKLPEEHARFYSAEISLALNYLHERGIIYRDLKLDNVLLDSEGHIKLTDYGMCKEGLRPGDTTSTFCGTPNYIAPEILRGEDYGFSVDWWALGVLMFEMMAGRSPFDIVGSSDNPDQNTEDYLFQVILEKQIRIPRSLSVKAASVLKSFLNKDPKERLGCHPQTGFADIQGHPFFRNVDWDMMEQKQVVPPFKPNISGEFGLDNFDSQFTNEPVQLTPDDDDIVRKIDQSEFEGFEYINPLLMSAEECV
The conditions noted are these: at 0.1 µM.

The target in test [13] is T2, Protein kinase C iota type (Homo sapiens). Conditions: at 1 µM.
In test [14] the target is Protein kinase C theta type (Homo sapiens) (UniProt Q04759). The conditions noted are these: at 0.1 µM.
The target is the same in test [15]. Conditions: at 1 µM.
The target of test [16] is Protein kinase C beta type (Homo sapiens) (UniProt P05771). The conditions noted are these: at 0.1 µM. The source holds these as a separate data set.
Test [17] shares this target. Conditions: at 1 µM. This is another data set of the same source.
In test [18] the target is T3, Serine/threonine-protein kinase D1 (Homo sapiens) (UniProt Q15139).
T3 sequence (whole entry): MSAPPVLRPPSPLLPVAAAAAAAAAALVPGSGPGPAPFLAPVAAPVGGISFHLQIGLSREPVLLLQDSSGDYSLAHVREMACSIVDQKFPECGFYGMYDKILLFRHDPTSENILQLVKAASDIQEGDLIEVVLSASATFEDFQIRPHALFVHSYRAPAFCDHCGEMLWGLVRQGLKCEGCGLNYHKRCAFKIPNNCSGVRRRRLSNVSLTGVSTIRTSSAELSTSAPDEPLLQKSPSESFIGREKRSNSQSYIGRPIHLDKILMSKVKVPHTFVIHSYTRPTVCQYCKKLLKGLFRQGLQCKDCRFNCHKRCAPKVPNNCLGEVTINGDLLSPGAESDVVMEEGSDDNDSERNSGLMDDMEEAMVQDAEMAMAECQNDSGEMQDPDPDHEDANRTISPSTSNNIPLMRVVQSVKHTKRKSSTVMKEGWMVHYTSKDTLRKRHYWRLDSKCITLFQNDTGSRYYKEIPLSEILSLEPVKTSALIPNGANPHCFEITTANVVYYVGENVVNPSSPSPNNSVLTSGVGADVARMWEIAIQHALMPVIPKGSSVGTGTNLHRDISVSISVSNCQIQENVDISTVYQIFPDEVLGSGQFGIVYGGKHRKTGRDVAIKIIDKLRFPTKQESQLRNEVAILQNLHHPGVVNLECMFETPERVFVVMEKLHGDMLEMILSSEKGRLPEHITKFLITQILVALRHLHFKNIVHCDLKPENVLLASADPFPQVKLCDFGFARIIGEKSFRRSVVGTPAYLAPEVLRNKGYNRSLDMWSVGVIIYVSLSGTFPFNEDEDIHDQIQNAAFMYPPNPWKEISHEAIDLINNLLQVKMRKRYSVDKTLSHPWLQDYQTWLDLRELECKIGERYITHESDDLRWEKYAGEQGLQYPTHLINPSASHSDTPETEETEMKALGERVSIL
The conditions noted are these: at 0.1 µM.

Test [19] addresses T3, Serine/threonine-protein kinase D1 (Homo sapiens). Conditions: at 1 µM.
Test [20] concerns the target T4, Serine/threonine-protein kinase D2 (Homo sapiens) (UniProt Q9BZL6).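 Note: reported percent inhibition values are means, part of the GSK PKIS kinase panel screen.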
T4 sequence (whole entry): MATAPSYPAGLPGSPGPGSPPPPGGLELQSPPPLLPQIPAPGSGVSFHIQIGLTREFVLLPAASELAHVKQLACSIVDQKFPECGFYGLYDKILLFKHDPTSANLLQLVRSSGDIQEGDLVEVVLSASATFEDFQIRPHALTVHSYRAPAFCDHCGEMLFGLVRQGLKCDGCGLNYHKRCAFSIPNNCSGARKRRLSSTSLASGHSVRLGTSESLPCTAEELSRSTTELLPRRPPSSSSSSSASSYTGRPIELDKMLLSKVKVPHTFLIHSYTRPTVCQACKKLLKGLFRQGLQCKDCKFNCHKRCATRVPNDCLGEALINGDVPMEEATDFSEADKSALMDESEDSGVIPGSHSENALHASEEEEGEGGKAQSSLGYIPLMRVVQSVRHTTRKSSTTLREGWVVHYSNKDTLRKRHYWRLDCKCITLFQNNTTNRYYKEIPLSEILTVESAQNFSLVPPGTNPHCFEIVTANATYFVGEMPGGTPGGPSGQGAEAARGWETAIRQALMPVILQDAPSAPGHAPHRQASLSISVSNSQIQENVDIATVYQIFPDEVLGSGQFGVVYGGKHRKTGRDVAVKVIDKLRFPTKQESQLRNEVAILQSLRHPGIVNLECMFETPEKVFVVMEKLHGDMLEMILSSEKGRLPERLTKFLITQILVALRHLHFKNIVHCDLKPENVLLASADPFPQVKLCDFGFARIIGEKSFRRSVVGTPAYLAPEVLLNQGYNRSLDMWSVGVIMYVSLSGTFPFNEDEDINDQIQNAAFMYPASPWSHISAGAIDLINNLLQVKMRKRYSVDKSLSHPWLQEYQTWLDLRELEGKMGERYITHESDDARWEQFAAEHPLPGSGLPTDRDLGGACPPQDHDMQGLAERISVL
Conditions: at 0.1 µM.

Sequence of Protein kinase C theta type (Homo sapiens) (Q04759 whole entry, looked up): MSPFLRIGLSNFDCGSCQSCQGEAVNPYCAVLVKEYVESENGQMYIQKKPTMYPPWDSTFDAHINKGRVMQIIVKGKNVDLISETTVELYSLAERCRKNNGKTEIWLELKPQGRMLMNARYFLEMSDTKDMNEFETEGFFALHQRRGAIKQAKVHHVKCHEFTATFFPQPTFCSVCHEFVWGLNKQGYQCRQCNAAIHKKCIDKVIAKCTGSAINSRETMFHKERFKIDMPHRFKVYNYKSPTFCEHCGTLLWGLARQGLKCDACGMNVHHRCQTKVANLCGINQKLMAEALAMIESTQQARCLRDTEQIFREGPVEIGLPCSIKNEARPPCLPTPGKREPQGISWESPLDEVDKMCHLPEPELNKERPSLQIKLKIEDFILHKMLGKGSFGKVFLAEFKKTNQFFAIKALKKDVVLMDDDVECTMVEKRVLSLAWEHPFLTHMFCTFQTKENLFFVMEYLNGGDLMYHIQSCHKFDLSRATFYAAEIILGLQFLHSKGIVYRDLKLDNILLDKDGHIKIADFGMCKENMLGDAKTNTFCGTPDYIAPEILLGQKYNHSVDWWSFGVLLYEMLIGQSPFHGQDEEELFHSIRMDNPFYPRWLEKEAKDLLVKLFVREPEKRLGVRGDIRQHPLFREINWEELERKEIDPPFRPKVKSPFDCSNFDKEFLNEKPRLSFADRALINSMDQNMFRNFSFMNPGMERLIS
Sequence of Protein kinase C eta type (Homo sapiens) (P24723 whole entry): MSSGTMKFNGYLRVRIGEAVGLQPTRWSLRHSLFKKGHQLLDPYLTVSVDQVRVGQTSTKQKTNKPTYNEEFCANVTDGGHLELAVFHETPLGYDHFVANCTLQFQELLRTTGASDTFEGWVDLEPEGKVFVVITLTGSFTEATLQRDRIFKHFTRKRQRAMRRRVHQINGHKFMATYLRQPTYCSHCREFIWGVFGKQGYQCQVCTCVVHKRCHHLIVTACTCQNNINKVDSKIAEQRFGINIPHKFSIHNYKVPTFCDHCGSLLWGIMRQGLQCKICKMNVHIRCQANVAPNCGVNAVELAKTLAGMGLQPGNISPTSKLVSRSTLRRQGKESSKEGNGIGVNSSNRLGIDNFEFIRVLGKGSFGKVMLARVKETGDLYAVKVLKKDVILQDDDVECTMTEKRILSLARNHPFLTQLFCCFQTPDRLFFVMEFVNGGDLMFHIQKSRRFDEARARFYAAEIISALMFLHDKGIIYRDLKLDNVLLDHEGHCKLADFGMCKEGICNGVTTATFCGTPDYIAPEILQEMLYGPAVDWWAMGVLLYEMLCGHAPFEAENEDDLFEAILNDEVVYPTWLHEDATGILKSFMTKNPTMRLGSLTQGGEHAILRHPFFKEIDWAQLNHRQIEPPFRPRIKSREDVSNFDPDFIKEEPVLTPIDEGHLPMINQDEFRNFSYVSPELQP
Sequence of Protein kinase C beta type (Homo sapiens) (P05771 2-671 limits assumed): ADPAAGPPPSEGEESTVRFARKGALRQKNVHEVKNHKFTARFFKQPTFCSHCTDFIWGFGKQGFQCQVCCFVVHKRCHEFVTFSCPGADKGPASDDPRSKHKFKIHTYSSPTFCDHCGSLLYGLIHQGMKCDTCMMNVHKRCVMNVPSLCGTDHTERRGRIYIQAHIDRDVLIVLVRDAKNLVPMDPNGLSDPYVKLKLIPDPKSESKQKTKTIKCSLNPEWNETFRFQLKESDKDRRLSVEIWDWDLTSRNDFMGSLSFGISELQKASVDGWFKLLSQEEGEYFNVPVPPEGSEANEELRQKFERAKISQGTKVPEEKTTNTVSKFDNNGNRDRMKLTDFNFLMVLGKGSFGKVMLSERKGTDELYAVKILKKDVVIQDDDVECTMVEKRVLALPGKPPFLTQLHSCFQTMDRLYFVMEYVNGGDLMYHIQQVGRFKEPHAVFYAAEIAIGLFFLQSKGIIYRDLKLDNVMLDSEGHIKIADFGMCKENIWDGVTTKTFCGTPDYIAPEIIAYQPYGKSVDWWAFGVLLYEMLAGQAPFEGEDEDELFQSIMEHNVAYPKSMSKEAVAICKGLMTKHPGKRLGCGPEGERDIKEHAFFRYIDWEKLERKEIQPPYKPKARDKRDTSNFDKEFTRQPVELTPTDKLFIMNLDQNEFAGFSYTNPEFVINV

Consider `Cc1ccc2c(-c3ccnc(Nc4cccc(C(F)(F)F)c4)n3)c(-c3ccccc3)nn2n1`, for which the inhibition (commonly the change of the read-out against control, counted positive when it falls) in [1] came out at 0.65%; in test [2], 2.43%; in [3] it was 4.26%; in [4], 1.57%; in [5], 10.6%; in test [6] it was 0.54%. In addition, the inhibition is 3.6% in test [7]; 5.12% in [8]; 4.11% in test [9]; -1.08% in test [10]; 5.36% in test [11]; 1.34% in [12]. Besides, the inhibition was 1.37% in test [13]; 2.13% in test [14]; 3.7% in [15]; 1.37% in [16]; 5% in [17]; 7.68% in [18]. Moreover, the inhibition in test [19] was 39.8%; in test [20] it was 12.8%.

`FC(F)(F)c1ccc(-c2nn3ncccc3c2-c2ccnc(Nc3ccc4c(c3)OCCO4)n2)cc1`: the inhibition turned out to be 1.11% in [1]; 6.1% in test [2]; 6.96% in test [3]; 0.99% in [4]; 1.28% in [5]; 8.14% in test [6]. For the same compound, the inhibition in test [7] was found to be 11.9%; in [8], 1.27%; in [9], 6.69%; in [10] it was 5.17%; in test [11] it was 5.47%; in test [12], 6.58%. The inhibition in test [13] came to 3.53%; in test [14], 2.52%; in test [15], 5.32%; in test [16], 5.29%; in test [17] it was 6.33%; in test [18], 2.27%. Also, the inhibition in test [19] is -1.71%; in test [20], 0.7%.

For `O=S(=O)(CCOCc1ccc(-c2ccc3ncnc(Nc4ccc(OCc5cccc(F)c5)c(Cl)c4)c3c2)o1)c1ccccc1`, the inhibition was -0.28% in test [1]; 0.54% in test [2]; -0.2% in test [3]; 0.23% in [4]; 0.58% in test [5]; -0.21% in test [6]. In addition, the inhibition in test [7] was -0.92%; in test [8], 1.32%; in test [9] it was 1.22%; in [10], 0.84%; in [11], 1.98%; in [12], 0.8%. Further, the inhibition in test [13] worked out at 0.31%; in [14] it was 0.62%; in test [15], 0.48%; in [16], 0.96%; in test [17], 1.53%; in test [18], 1.15%. In addition, the inhibition in [19] turned out to be 2.02%; in test [20], 1.72%.

In the case of `CCOc1nccc2c1nc(-c1nonc1N)n2CC`, the inhibition in test [1] was 1.85%; in [2] it was 3.12%; in test [3], 9.17%; in test [4], -0.03%; in test [5], 1.03%; in test [6], 11.6%. The inhibition in test [7] is 39.7%; in test [8], 7.44%; in test [9], 24.1%; in test [10], 3.01%; in test [11] it was 0.08%; in [12], 3.07%. For the same compound, the inhibition in test [13] was 0.84%; in [14] it was 2.98%; in test [15], 6.45%; in [16], 3.06%; in test [17] it was 5.23%; in [18] it was 3.37%. For the same compound, the inhibition in test [19] came to 1.82%; in test [20] it was 1.9%.
